Measured values from PubChem BioAssay AID2235 (The Scripps Research Institute Molecular Screening Center, 2010).
About 2,800 (0.88%) of roughly 320,000 compounds were called active. The list comes from a sample in which actives are over-represented; it also holds similar structures and randomly drawn compounds. Unmarked numbers belong to inactive results.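 How the source made its calls: active means inhibition above the mean inhibition of all tested compounds plus 3 SD, computed separately for each screening campaign (cut at about 15% in these data); inactive means the rest.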

biological target: Serine/threonine-protein phosphatase PP1-alpha catalytic subunit (Homo sapiens) (UniProt P62136); test: inhibition of human PP1 catalytic subunit – biochemical, fluorescence, OMFP substrate, single point, counter-screen for PP5 inhibitor project, primary screen (AID 2235); conditions: purified PP1alpha, at 6.7 µM, active compounds read high
Sequence (P62136 whole entry, looked up): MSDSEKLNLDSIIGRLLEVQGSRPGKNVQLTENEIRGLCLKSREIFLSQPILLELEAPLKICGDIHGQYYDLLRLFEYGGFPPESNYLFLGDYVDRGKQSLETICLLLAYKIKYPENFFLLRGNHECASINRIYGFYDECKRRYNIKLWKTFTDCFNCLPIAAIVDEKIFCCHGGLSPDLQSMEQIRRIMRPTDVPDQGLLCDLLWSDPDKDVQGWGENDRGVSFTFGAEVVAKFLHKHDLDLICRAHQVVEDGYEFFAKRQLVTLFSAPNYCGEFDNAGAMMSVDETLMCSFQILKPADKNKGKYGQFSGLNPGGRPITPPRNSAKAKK

| Structure (SMILES) | inhibition |
| --- | --- |
| O=C(C1CCCO1)N1CCN(S(=O)(=O)c2ccc(Br)cc2)CC1 (centres undefined) | 0% |
| COc1ccc(/C=N/NC(=O)c2ccc3c(c2)OCCO3)c(OC)c1 | -5.02% |
| CCc1cccc(NC(=O)COC(=O)C2CCN(c3ccc(C(F)(F)F)cn3)CC2)c1 | 3.82% |
| Cc1ccc(OCC(=O)NCCCNC(=O)c2ccco2)cc1C | 2.4% |
| O=C(c1ccc(Cl)nc1)N1CCN(S(=O)(=O)c2ccc3c(c2)OCCO3)CC1 | 1.34% |
| O=C(Cn1cc(-c2nnnn2-c2ccc(Cl)cc2)c(=O)c2ccccc21)c1ccccc1 | 1.68% |
| CCOc1cc(N2CCOCC2)c(OCC)cc1NC(=O)COc1cccc2cccnc12 | 2.8% |
| COc1cccc(/C=N/Nc2cc(C)nc(-c3ccccc3O)n2)c1O | 6.15% |
| CCN(CC)c1ccc(NC(=O)CN2C(=O)NC3(CCc4ccccc43)C2=O)cc1 (centres undefined) | 3.2% |
| Cc1ccc(NC(=O)N2CCC(c3nc4c(nnn4Cc4c(F)cccc4Cl)c(=O)[nH]3)CC2)cc1 | 4.5% |
| COc1ccc(C(=O)NC2(C(F)(F)F)NC(=O)N(CCCc3ccccc3)C2=O)c(OC)c1OC (centres undefined) | 1.31% |
| CC(=O)c1ccc(N2CCN(C(=O)C3CCN(S(=O)(=O)c4ccc5c(c4)CC(C)N5C(=O)C4CC4)CC3)CC2)cc1 (centres undefined) | 8.74% |
| O=C(Nc1nnc(-c2ccccc2)o1)c1cc(-c2cccs2)nc2ccccc12 | 34.7% (active) |
| Cc1cc(C)nc(Nc2n[nH]c(-c3ccccc3N)n2)n1 | 0.04% |
| CC(=O)Nc1ccc(S(=O)(=O)NC(C)C(=O)OCC(=O)NC2CCCC2)cc1 (centres undefined) | -2.23% |
| COC(=O)c1ccc(-c2c(-c3ccccc3)ncc3cc(OC)c(OC)cc23)cc1 | 1.2% |
| COc1ccc(-c2nnc(SCC(=O)Nc3cccnc3Cl)n2C)cc1 | -4.29% |
| CC(=O)Oc1cc2c(C(=O)NCCN3CCOCC3)c(C)oc2c2ccccc12 | -0.6% |
| O=C1N=C2SCCN2/C1=C\c1c(Cl)cccc1Cl | 15.4% (active) |
| CCCN1CCN(C(=O)CCCNC(=O)c2ccc(Cl)cc2)CC1 | -3.09% |

| Structure (SMILES) | inhibition |
| --- | --- |
| COC(=O)c1ccc(-n2cnc3ccccc32)nc1 | 1.21% |
| Cc1cc(C)c(S(=O)(=O)NCC(c2ccc3c(c2)OCO3)N2CCOCC2)c(C)c1 (centres undefined) | -3.95% |
| Oc1ccc(C2Nc3cccc4cccc(c34)N2)cc1 | 30.9% (active) |
| C=CCN(CC=C)S(=O)(=O)c1ccc(C(=O)Nc2nc3c(s2)CCc2ccccc2-3)cc1 | 25.9% (active) |
| Cc1cccc2cc(CN(Cc3ccc4c(c3)OCO4)Cc3nnnn3C3CCCC3)c(=O)[nH]c12 | -2.51% |
| Cc1cc2oc(=O)cc(CN3CCN(S(=O)(=O)c4cccs4)CC3)c2cc1C(C)C | -3.33% |
| Cc1ccc(NC(=O)CN(C)C(=O)COC(=O)c2nccnc2N)cc1 | 6.11% |
| CCC(C)(C)NC(=O)C(c1ccc(O)cc1)N(C(=O)Cn1nnc2ccccc21)c1ccc(NC(C)=O)cc1 (centres undefined) | 4.46% |
| N#CC1=C(N)Oc2c(ccc3cccnc23)C1c1ccncc1 (centres undefined) | -1.75% |
| Cc1cc(C)nc(N/N=C/c2c(CO)cnc(C)c2O)n1 | 1.96% |
| CCCn1c(C)cc(-c2csc(NC(=O)CCc3nc4ccccc4c(=O)[nH]3)n2)c1C | 15.3% (active) |
| CC1CCCN(S(=O)(=O)c2ccc(C(=O)Nc3nnc(-c4ccncc4)o3)cc2)C1 (centres undefined) | 7.97% |
| CN1OC(COC(=O)c2ccc(Cl)cc2)CC1c1ccccc1 (centres undefined) | 1.23% |
| Cc1cc(-c2csc(N)n2)c(C)n1-c1ccccc1 | 25.1% (active) |
| Cc1cc(NC(=O)CSCc2nc(-c3cccc(Cl)c3)oc2C)no1 | 0.91% |
| O=C(O)c1cccc(NC(=O)c2cc(-c3cccc(Cl)c3)nc3ccccc23)c1 | 8.21% |
| CCCCN(CC)C(=O)c1ccccc1Oc1ccccc1 | -1.38% |
| CC(=O)N1CCCc2cc(S(=O)(=O)N3CCCC(C(=O)N4CCN(c5cccc(Cl)c5)CC4)C3)ccc21 (centres undefined) | -0.49% |
| Cc1ccc(C)c(NC(=O)CSc2nc3c(oc4ccccc43)c(=O)n2-c2ccccc2)c1 | 10.1% |
| C#CCOCCOCCOCCNc1nc(N2CCN(C(=O)[C@H](C(C)C)n3cc(CCO)nn3)CC2)nc(N2CCN(C(=O)[C@H](C(C)C)n3cc(CCO)nn3)CC2)n1 | -0.91% |

| Structure (SMILES) | inhibition |
| --- | --- |
| COCCNC(=O)Nc1ccc2nc(-c3ccco3)c(-c3ccco3)nc2c1 | 22.8% (active) |
| CCOc1ccc(C(=O)NC(C(=O)NCc2ccccn2)C(C)C)cc1 (centres undefined) | 1.59% |
| CCCCCCCC(=O)NC(Nc1ccccc1OC)C(Cl)(Cl)Cl (centres undefined) | 4.91% |
| Cc1ccc(Oc2nc(-c3ccccn3)nc3ccccc23)cc1 | 17.4% (active) |
| CN(CC(=O)Nc1ccc(Cl)cc1)C(=O)CNC(=O)c1ccc2ccccc2c1 | -2.18% |
| COc1ccc(-n2nc3c(N4CCC(C(=O)NCc5ccccc5)CC4)nnc(C)c3c2C)cc1 | 4.6% |
| Cc1ccc(-c2nn(-c3ccccc3)cc2C(=O)NC2CCC(O)CC2)cc1 (centres undefined) | -2.02% |
| CC(Sc1nnnn1C)C(=O)NC(=O)NC1CCCCC1 (centres undefined) | 10.8% |
| CCOC(=O)c1cc(-c2ccc(F)cc2)n(CC(=O)NCc2ccccn2)c1C | -3.29% |
| Cc1ccc(S(=O)(=O)N2[C@@H](c3cccc(Cl)c3)C(C(=O)O)=CC[C@H]2c2ccc(Cl)c(Cl)c2)cc1 | 21.6% (active) |
| Cc1sc(NC(=O)C2C3CCC(O3)C2C(=O)O)c(C(=O)OC(C)C)c1-c1ccc(Cl)cc1 (centres undefined) | 10.9% |
| N#Cc1ccc(Oc2cc(C(F)(F)F)nc(-c3ccccn3)n2)cc1 | -1.29% |
| Cc1ccc(NC(=O)NC(=O)N(C2CCCCC2)S(=O)(=O)c2ccccc2)cc1 | 0.85% |
| C=CCn1c(SCc2csc(C)n2)nc2scc(-c3ccc(C)o3)c2c1=O | -0.82% |
| Cc1ccc(-n2c(SCC(=O)N/N=C/C=C/c3ccccc3[N+](=O)[O-])nc3ccccc3c2=O)cc1 | 16.8% (active) |
| CCCNC(=O)c1ccc(N2CCC3(CC2)CC(c2cccc(Br)c2)=NO3)c(NC(=O)c2ccco2)c1 | 15.6% (active) |
| COc1ccc(CN(C)C(=O)c2cc(-c3ccc(C)cc3C)nc3ccccc23)c(OC)c1OC | 1.42% |
| CC(=O)Nc1ccc(C(=O)NNC(=O)CCCCC(=O)NNC(=O)c2ccc(NC(C)=O)cc2)cc1 | -4.34% |
| COc1ccc(C(C(=O)NC2CCCCC2)N(C(=O)Cc2c[nH]c3ccccc23)c2ccccc2)cc1OC (centres undefined) | 2.63% |
